# PubChem BioAssay AID504339 (National Center for Advancing Translational Sciences (NCATS), 2011)
# In all, about 390,000 compounds went through this assay and about 17,000 (4.4%) were called active. Inconclusive results (about 8%) are left out. The sample holds actives, similar compounds and a random draw of the others, so the mix is not that of the screen. Values without a mark were called inactive. Calls come from the whole dose curve; as a rule, active = well fitted inhibition curve with a large enough effect; inconclusive = small, poorly fitted or top-dose-only effect; inactive = no such curve, though single readings can be large or run the other way.
# Target: Lysine-specific demethylase 4A (Homo sapiens) (UniProt O75164)
# Sequence (O75164 whole entry, looked up, the tested form may be a part): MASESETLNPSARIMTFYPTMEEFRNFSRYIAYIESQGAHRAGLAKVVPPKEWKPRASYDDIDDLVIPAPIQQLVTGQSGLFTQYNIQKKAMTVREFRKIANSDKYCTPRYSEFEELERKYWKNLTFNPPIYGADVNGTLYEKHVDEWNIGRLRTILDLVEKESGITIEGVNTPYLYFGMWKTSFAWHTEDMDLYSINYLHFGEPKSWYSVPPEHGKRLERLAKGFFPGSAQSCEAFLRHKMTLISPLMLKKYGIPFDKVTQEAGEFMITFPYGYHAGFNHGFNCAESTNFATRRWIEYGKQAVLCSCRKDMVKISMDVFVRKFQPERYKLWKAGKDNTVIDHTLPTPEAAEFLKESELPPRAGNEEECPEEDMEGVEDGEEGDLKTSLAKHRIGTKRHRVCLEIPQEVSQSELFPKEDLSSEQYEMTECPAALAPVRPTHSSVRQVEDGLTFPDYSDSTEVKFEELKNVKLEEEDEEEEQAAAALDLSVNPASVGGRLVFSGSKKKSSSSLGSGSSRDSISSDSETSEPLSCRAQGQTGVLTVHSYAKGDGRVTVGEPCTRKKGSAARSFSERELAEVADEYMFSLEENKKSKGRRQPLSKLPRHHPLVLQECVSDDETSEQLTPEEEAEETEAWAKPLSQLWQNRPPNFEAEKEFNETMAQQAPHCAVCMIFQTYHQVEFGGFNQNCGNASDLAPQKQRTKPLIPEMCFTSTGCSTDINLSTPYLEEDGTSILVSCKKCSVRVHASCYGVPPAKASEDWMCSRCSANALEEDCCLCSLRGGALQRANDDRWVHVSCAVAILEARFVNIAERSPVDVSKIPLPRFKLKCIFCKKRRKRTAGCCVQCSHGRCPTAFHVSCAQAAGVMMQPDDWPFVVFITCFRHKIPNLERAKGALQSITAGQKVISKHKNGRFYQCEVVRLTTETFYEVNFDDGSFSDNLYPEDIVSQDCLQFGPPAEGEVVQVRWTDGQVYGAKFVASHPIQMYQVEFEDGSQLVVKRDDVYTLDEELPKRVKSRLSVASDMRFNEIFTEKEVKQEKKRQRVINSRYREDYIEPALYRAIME
# Assay: qHTS Assay for Inhibitors of JMJD2A-Tudor Domain; note: nearly all actives have a fitted effect of over 50% in size
# Conditions: AlphaScreen JMJD2A-Tudor / H3K4me3 peptide binding; series mostly up to 114 µM; activity change, negative = inhibition: at the top concentration
# % is set by controls: 0 for no effect and ±100 for the full control effect; potency is the fitted concentration of half-maximal effect.
Compound,"activity change, negative = inhibition [%]",Potency
O=S(=O)(c1ccccc1)c1nc(-c2ccccc2F)oc1NCc1cccnc1,-32.6,
CC(=O)c1ccc(N2CCN(C(=O)CCc3ccccc3)CC2)cc1,-19.3,
Cc1onc(-c2ccccc2Cl)c1C(=O)N(Cc1ccc(N(C)C)cc1)C(C)C,,39.8 µM (active)
Cc1cccc(C)c1NC(=O)CNC(=O)C1CCCC1,-12.8,
CCN(CCCNC(=O)Cn1ncc2c3ccccc3n(C)c2c1=O)Cc1ccccc1,-12.1,
C#CCOCCOCCOCCNc1nc(N2CCN(C(=O)CCCCCCCCCCNC(=O)Cn3cc(CCCCCN)nn3)CC2)nc(N2CCN(C(=O)CCCCCCCCCCNC(=O)[C@H](CO)n3cc(CCCSC)nn3)CC2)n1,,79.4 µM (active)
COc1cccc(-n2c(=S)sc3c(=O)n(-c4ccccc4OC)c(SCC4OCCO4)nc32)c1,-30.1,
Cc1cccc(NC(=O)C2CCN(S(=O)(=O)c3c(C)noc3/C=C/c3ccco3)CC2)c1,-27.3,
Cc1ccc(CNC(=O)CCc2c(C)nc3c(c(C)nn3-c3ccccc3)c2C)cc1,-6.38,
Cc1ccc(C2C=C(c3ccc(Cl)cc3)Nc3nc(NC(=O)CCC(=O)O)nn32)cc1 (stereo not given),,79.4 µM (active)
CCN(C(=O)CSc1nnc(C)n2c1cc1occc12)c1ccccc1,-21.2,
CC/S(CC1CC1(Cl)Cl)=N\S(=O)(=O)c1ccc(C)cc1 (stereo not given),-13.1,
O=C(Cn1c(=O)n(Cc2ccccc2)c(=O)c2sc3ccccc3c21)Nc1ccccc1F,0.683,
O=C(NCCCN1CCOCC1)c1cc(-c2ccccc2F)no1,1.97,
Cc1c(NC(=S)Nc2ccccc2)c(=O)n(-c2ccccc2)n1C,6.69,
Cc1nc2ccc(S(=O)(=O)NC(C(=O)NCc3ccccc3Cl)C(C)C)cc2s1 (stereo not given),-16.2,
CCn1c(C)c(C)c2cc(C(=O)N3CCN(c4cccc(C)c4C)CC3)ccc21,,31.6 µM (active)
Nc1ccc2c(c1)C(=Cc1cccnc1)c1ccccc1-2,,35.5 µM (active)
COc1ccc2oc(=O)cc(CN3CCOCC3)c2c1,-5.65,
O=C1Cc2cc(S(=O)(=O)Nc3ccc(OC(F)(F)F)cc3)cc3c2N1CCC3,-14.3,
COc1ccc(-c2nc(Cn3c(=O)cc(C)c4c(C)nn(-c5ccccc5)c43)c(C)o2)cc1OC,-13,
Cn1c(=O)n(Cc2c(F)cccc2Cl)c(=O)c2c1nc1n2CCN1c1ccc(F)cc1,-7.24,
CCCCCn1c(=O)[nH]c2cc(C(=O)NCCN(C)CCCC)ccc2c1=O,-6.48,
COc1ccc(CNc2nnnn2C)cc1,-6.16,
CCCCC(CC(C)O)c1n[nH]c(=S)n1-c1ccccc1 (stereo not given),,28.2 µM (active)

Compound,"activity change, negative = inhibition [%]",Potency
Cc1c(CNC2CCCCC2)c(C(=O)O)c(C)n1Cc1cccc(Cl)c1,-17.4,
O=C(OCCN1CCOCC1)C1(c2ccccc2)CCCCC1,-1.44,
Cc1cc(NC(=O)CCN2CCN(Cc3ccccc3)CC2)ccc1Br,-31.5,
CCOn1c(=O)c(=O)n(O)c2ccccc21,,44.7 µM (active)
Cc1ccc2[nH]c3c(=O)n(CC(=O)NC(C)C)ncc3c2c1,-6.8,
CC(C)c1ccc2oc(-c3cc(NC(=O)c4cccs4)ccc3Cl)nc2c1,-2.99,
Cc1cc(F)ccc1S(=O)(=O)N1CCCOC1CNC(=O)C(=O)NCCC1=CCCCC1 (stereo not given),-9.67,
COc1ccccc1Cn1c(CO)nc2ccccc21,-17.6,
COc1ccc(C(=O)Nc2onc3c2CCCC3)cc1,-17.7,
Cc1oc(-c2ccccc2F)nc1CN1CCC(C(=O)NCCc2ccc(Cl)cc2)CC1,-14.5,
COc1ccccc1C1/C(=C(/O)c2ccc(C)cc2)C(=O)C(=O)N1Cc1ccco1 (stereo not given),-7.61,
CC(C)(C)n1nnnc1C(c1ccccc1F)N1CCN(C(=O)c2ccco2)CC1 (stereo not given),6.92,
O=C(O)c1ccc(Cn2cnc3c(=S)nc[nH]c32)cc1,,3.55 µM (active)
Cc1ccc(-c2ccnc3[nH]n(-c4ccccc4)c(=O)c23)cc1,-13.3,
COC(=O)c1ccccc1NC(=O)Cn1c(=O)cc(C)c2c(C)nn(-c3cccc(Cl)c3C)c21,-9.33,
CCOCCCNCc1ccc(OCc2ccc(F)cc2)c(OC)c1,,inactive
COc1ccc(Cc2nc3ccc(C(=O)NCc4ccccc4C)cc3o2)cc1,-8.95,
COc1ccc(NC(=O)CCCN2C(=O)CCn3nc(-c4cn(C)c5ccccc45)cc32)cc1OC,-33.5,
COc1ccc(C)cc1NC(=O)CCc1c(C)nn(-c2ccc(N3CCOCC3)nn2)c1C,-25,
COCCNS(=O)(=O)c1cc(-c2nn3c(C)nnc3c3ccccc23)ccc1C,-10.4,
CCc1ccc2oc(-c3ccc(NC(=O)c4cc5ccccc5o4)cc3)nc2c1,3.27,
COc1ccccc1NC(=O)c1cc(S(=O)(=O)NCCc2ccccc2)ccc1F,-22.6,
Cc1c(CNC(C)c2ccccc2)c(C(=O)O)c(C)n1Cc1c(F)cccc1Cl (stereo not given),-32.2,
CCN(c1ccccc1)S(=O)(=O)c1ccc2[nH]c(=O)[nH]c2c1,,56.2 µM (active)
CN1C(=O)/C(=C/c2ccco2)SC1=Nc1cccc(C(=O)O)c1,,79.4 µM (active)
